These results are taken from PubChem BioAssay (Tox21).

For test [1], the target named is Estrogen receptor beta (Homo sapiens) (UniProt Q92731). The test can be described thus: qHTS assay to identify small molecule agonists of the estrogen receptor beta (ER-beta) signaling pathway (AID 1259377; active = well fitted activation curve with a large enough effect in the signal ratio in the repeat runs, not every such curve was filed as active; the % refers to the signal ratio). The method in brief: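 Measured by fluorescence intensity from a B/G FRET beta-lactamase substrate (2 h, room temperature) in ER-beta-UAS-bla HEK293T cells treated with DMSO-dissolved compounds for 16 hr at 37C and 5% CO2.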

Test [2] shares this target. The test can be described thus: qHTS assay to identify small molecule antagonists of the estrogen receptor beta (ER-beta) signaling pathway (AID 1259378; active = well fitted inhibition curve with a large enough effect in the signal ratio in the repeat runs, not every such curve was filed as active; the % refers to the signal ratio; also: potency is read from the fitted curve at half-maximal effect). In a few lines:
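ER-beta-UAS-bla HEK293T (GripTite) cells in 2% charcoal-stripped FBS medium were preincubated 6 hr at 37C, dosed with compound, then stimulated with 1 nM E2 (final) for 16 hr; beta-lactamase reporter read by B/G FRET fluorescence after 2 hr substrate loading.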
For orientation: Quantitative high-throughput screening tests each substance at several concentrations.

Test [3] is described as follows: qHTS assay to identify small molecule agonists of the androgen receptor (AR) signaling pathway in the presence of an antagonist - cell viability counter screen (AID 1259379). Also: nearly all actives have a fitted effect of over 25% in size. Also: potency is read from the fitted curve at half-maximal effect. The method in brief: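 Cells: MDA-kb2 (MMTV-luc, AR and GR elements), 3,000/well, 5 hr settle. Added: nilutamide 3.0uM final, then compounds (15 conc.). Incubation: 16 hr, 37C, no CO2. Read-out: CellTiter-Fluor, 1 hr, fluorescence.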

Test [4] in a line: qHTS assay to identify small molecule agonists of the estrogen receptor beta (ER-beta) signaling pathway - cell viability counter screen (AID 1259380). Also: nearly all actives have a fitted effect of over 30% in size. Also: potency is read from the fitted curve at half-maximal effect. The method in brief:
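HEK293T ER-beta-UAS-bla; 2% CS-FBS; 6 hr pre-plate, 16 hr cpd at 37C/5% CO2; LiveBLAzer read first, then CellTiter-Glo 30 min RT, luminescence.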

Test [5] in a line: qHTS assay to identify small molecule antagonists of the estrogen receptor beta (ER-beta) signaling pathway - cell viability counter screen (AID 1259382). Also: nearly all actives have a fitted effect of over 55% in size. Also: potency is read from the fitted curve at half-maximal effect. In a few lines: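 Cells: ER-beta-UAS-bla HEK293T, 2,000/well, 2% CS-FBS, 6 hr settle. Cpd + E2 (1nM final), 16 hr, 37C/5% CO2. Bla FRET substrate 2 hr RT, then CellTiter-Glo 30 min RT, luminescence.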
The nature of test [6]: qHTS assay to identify small molecule agonists or antagonists of the thyroid stimulating hormone receptor (TSHR) signaling pathway - wild type cell line counter screen (AID 1259384; calls by dose curve). The method in brief:
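Wild-type HEK293 cells were plated 18 h at 37 C/5% CO2, pin-dosed with compound plus Ro20-1724 medium, held 30 min at room temperature, then given cAMP-d2 and anti-cAMP-cryptate; fluorescence was read after 1 h. Fifteen concentrations, triplicate.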

The target of test [7] is Thyrotropin receptor (Homo sapiens) (UniProt P16473). The test can be described thus: qHTS assay to identify small molecule antagonists of the thyroid stimulating hormone receptor (TSHR) signaling pathway (AID 1259385; calls by dose curve; also: nearly all actives have a fitted effect of over 20% in size). In a few lines: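 TSHR-HEK293 cells were plated and held 18 h at 37C/5% CO2, then given compound plus Ro20-1724 and stimulated with TSH at 1.5 ng/mL final. After 30 min at room temperature, cAMP was detected with cAMP-d2/anti-cAMP-cryptate (1 h) by fluorescence.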

The nature of test [8]: qHTS assay to identify small molecule agonists of the estrogen receptor alpha (ER-alpha) signaling pathway in the presence of an antagonist - cell viability counter screen (AID 1259386).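 Also: series mostly up to about 92 µM; cells exposed to compounds for 22 h at 37 °C before the viability read; nearly all actives have a fitted effect of over 30% in size.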 The method in brief: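 VM7Luc4E2, stripped-serum pre-culture 5 d; 24hr plating; +ICI-182,780 10.0nM final; cpds 15 conc, 22hr, 37C/5% CO2; CellTiter-Fluor added at 21hr, fluorescence 1hr later.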

Test [9] addresses Progesterone receptor (Homo sapiens) (UniProt P06401). The test is described as follows: qHTS assay to identify small molecule agonists of the progesterone receptor (PR) signaling pathway (AID 1346784; calls by dose curve; also: nearly all actives have a fitted effect of over 30% in size). In a few lines: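 The screen uses PR-UAS-bla HEK 293T cells in charcoal-stripped serum (2%). Compounds are applied for 16 hr at 37C after a 6 hr pre-incubation, and reporter activity is detected with a FRET beta-lactamase substrate after 2 hr at room temperature.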

Test [10] shares this target. The test is described as follows: qHTS assay to identify small molecule antagonists of the progesterone receptor (PR) signaling pathway (AID 1346795; active = well fitted inhibition curve with a large enough effect in the signal ratio in the repeat runs, not every such curve was filed as active; the % refers to the signal ratio). The method in brief:
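After 6 hr plating at 37C in 2% stripped-serum medium, PR-UAS-bla HEK293T cells got compounds, then 1 nM R5020. Sixteen hours later, LiveBLAzer substrate was applied for 2 hr at room temperature and fluorescence was recorded.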

A short description of test [11]: qHTS assay to identify small molecule antagonists of the progesterone receptor (PR) signaling pathway - cell viability counter screen (AID 1346798). Also: nearly all actives have a fitted effect of over 50% in size. Also: potency is read from the fitted curve at half-maximal effect. In a few lines: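 Viability was determined by ATP-based luminescence (CellTiter-Glo) in PR-UAS-bla HEK293T cells cultured in 2% charcoal-stripped serum and incubated 16 hr with compounds under R5020 stimulation.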
A short description of test [12]: qHTS assay to identify small molecule agonists of the progesterone receptor (PR) signaling pathway - cell viability counter screen (AID 1346799; calls by dose curve; also: nearly all actives have a fitted effect of over 45% in size; also: potency is read from the fitted curve at half-maximal effect). The method in brief:
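Viability was scored by ATP luminescence (CellTiter-Glo, 30 min, room temperature) in the same wells used for the reporter readout, after 16 hr compound exposure of PR-UAS-bla HEK293T cells.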

Test [13] can be described thus: qHTS assay to identify small molecule antagonists of the TGF-beta/Smad signaling pathway - cell viability counter screen (AID 1346824). Also: nearly all actives have a fitted effect of over 50% in size. The method in brief:
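SBE-bla HEK 293T cells were plated overnight at 37 C, then given compounds in DMSO plus TGF-beta1 (added as 0.25 ng/mL solution) for 5 hr. After the bla read, CellTiter-Glo was added to the same wells and luminescence read after 30 min at room temperature.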

Test [14] is described as follows: qHTS assay to identify small molecule agonists of the TGF-beta/Smad signaling pathway - cell viability counter screen (AID 1346829). Also: top concentration of the series differs between compounds; nearly all actives have a fitted effect of over 45% in size. In a few lines: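 SBE-bla HEK 293T cells plated overnight, compound exposure 5 hr at 37 C. Viability read in the same wells by CellTiter-Glo luminescence after 30 min at room temperature, following the beta-lactamase read.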
Test [15] in a line: qHTS assay to identify small molecule agonists of the TGF-beta/Smad signaling pathway (AID 1346859; active = well fitted activation curve with a large enough effect in the signal ratio in the repeat runs, not every such curve was filed as active; the % refers to the signal ratio; also: series mostly up to about 77 µM). In a few lines: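 Dual-wavelength fluorescence (460/530 nm emission) quantified beta-lactamase expression under the Smad binding element in HEK 293T cells following 5 hr compound treatment at 37 C.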
The target of test [16] is Thyrotropin-releasing hormone receptor (Homo sapiens) (UniProt P34981). The test is described as follows: qHTS assay to identify small molecule agonists of the thyrotropin-releasing hormone receptor (TRHR) signaling pathway (AID 1346891; calls by dose curve;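 also: HEK293 cells expressing TRHR with calcium dye readout; series mostly up to about 58 µM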). The method in brief:
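Kinetic fluorescence (3 min, 1 s intervals) reported intracellular calcium after compound transfer onto TRHR-Hek293 cells pre-loaded with dye for 2 h at 37 °C.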

Test [17] is described as follows: Human pregnane X receptor (PXR) small molecule agonists, qHTS cell viability counter screen (AID 1346977). Also: nearly all actives have a fitted effect of over 50% in size. Also: potency is read from the fitted curve at half-maximal effect. The method in brief:
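HepG2 cells stably carrying the PXR-Luc reporter are cultured with 5% charcoal-stripped FBS and treated with compounds for 24hr. CellTiter-Fluor is added at 23hr and fluorescence is read after 1hr.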

Test [18] addresses Thyrotropin-releasing hormone receptor (Homo sapiens) (UniProt P34981). The test can be described thus: qHTS assay to identify small molecule antagonists of the thyrotropin-releasing hormone receptor (TRHR) signaling pathway (AID 1346877; active = well fitted inhibition curve with a large enough effect in the repeat runs, not every such curve was filed as active; also: series mostly up to about 51 µM). The method in brief: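 Intracellular calcium fluorescence, read kinetically every second over 3 min, reports TRH-evoked signalling in HEK293 cells carrying TRHR. Test compounds were added 5 min ahead of a 1 nM TRH challenge.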

For test [19], the target named is Estrogen receptor (Homo sapiens) (UniProt P03372). The test is described as follows: qHTS assay to identify small molecule agonists of the estrogen receptor alpha (ER-alpha) signaling pathway in the presence of an antagonist (AID 1259383; calls by dose curve; also: top concentration of the series differs between compounds; nearly all actives have a fitted effect of over 15% in size). The method in brief:
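VM7Luc4E2, endog. ER-alpha + 4×ERE-luc; charcoal-stripped FBS, phenol red-free, 5 d; 24hr plating; +10.0nM ICI-182,780 (final); cpds 15 conc, 22hr, 37C/5% CO2; ONE-Glo luminescence.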

Records with an inconclusive call do not appear. The source made the active and inactive calls. Unless noted, calls follow the shape of the dose curve; as a rule, active = well fitted curve in the direction sought with a large enough effect in the repeat runs; inconclusive = weak or mixed curves; inactive = no such curve, though single readings can be large; an effect the other way counts as inactive or inconclusive.

Sequence of Estrogen receptor beta (Homo sapiens) (Q92731 whole entry, looked up): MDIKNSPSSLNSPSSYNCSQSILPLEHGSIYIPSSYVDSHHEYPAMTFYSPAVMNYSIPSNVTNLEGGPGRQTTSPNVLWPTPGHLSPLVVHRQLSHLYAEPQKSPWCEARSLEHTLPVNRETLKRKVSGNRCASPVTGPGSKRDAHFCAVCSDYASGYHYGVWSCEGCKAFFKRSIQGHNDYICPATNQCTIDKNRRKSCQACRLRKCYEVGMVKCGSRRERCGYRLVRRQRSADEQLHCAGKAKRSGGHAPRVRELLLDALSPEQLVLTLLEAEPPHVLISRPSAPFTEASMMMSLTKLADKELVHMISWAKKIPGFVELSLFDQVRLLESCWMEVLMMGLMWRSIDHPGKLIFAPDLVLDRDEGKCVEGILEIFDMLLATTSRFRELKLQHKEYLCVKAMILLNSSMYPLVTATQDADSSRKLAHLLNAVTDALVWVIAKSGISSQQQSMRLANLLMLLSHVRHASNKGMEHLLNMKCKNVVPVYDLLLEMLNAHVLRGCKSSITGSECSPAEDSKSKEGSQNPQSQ
Sequence of Estrogen receptor (Homo sapiens) (P03372 whole entry, looked up): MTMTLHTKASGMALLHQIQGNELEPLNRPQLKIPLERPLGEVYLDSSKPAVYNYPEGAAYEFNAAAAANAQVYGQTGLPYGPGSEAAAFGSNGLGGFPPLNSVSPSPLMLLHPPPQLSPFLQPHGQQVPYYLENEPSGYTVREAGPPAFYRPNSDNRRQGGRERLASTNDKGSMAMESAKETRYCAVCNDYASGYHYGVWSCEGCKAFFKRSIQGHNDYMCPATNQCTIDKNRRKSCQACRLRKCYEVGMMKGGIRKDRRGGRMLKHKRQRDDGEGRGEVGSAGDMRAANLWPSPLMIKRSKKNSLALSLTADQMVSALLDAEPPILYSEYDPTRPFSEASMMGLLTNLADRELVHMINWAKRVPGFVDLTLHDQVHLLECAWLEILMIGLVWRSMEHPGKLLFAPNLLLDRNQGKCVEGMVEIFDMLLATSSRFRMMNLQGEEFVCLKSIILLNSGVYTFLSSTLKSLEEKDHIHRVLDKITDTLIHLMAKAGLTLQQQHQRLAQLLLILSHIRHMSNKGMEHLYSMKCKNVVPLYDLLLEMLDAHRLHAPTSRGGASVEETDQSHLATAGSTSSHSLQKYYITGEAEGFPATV
Sequence of Thyrotropin-releasing hormone receptor (Homo sapiens) (P34981 whole entry, looked up): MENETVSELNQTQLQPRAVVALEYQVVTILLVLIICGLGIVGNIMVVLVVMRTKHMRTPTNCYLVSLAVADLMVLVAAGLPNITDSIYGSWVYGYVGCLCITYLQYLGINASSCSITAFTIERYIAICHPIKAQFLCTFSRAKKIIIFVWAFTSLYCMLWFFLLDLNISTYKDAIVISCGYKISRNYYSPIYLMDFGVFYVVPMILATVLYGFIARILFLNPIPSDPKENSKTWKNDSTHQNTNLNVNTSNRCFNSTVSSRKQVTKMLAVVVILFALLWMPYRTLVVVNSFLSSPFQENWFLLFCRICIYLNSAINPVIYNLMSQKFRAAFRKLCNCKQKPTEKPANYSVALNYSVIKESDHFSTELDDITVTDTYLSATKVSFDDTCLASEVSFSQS
Sequence of Thyrotropin receptor (Homo sapiens) (P16473 whole entry, looked up): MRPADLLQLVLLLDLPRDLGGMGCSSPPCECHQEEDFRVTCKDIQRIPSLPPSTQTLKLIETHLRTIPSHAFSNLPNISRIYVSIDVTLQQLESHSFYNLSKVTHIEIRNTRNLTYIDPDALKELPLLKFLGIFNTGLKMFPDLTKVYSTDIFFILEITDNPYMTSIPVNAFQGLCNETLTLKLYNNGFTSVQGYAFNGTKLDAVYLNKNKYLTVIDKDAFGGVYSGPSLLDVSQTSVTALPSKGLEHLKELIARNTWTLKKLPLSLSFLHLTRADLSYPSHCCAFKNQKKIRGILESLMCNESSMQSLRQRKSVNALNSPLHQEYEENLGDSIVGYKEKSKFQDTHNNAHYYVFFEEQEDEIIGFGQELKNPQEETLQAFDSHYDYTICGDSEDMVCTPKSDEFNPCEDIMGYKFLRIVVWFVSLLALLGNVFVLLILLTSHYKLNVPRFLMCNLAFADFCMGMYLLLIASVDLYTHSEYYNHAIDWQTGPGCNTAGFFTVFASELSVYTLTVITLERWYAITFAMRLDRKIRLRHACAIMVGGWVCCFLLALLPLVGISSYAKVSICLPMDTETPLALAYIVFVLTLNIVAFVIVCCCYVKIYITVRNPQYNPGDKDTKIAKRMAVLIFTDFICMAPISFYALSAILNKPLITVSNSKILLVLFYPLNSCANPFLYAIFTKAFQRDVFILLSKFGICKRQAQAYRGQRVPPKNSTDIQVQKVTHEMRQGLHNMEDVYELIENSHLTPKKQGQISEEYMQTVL
Sequence of Progesterone receptor (Homo sapiens) (P06401 whole entry, looked up): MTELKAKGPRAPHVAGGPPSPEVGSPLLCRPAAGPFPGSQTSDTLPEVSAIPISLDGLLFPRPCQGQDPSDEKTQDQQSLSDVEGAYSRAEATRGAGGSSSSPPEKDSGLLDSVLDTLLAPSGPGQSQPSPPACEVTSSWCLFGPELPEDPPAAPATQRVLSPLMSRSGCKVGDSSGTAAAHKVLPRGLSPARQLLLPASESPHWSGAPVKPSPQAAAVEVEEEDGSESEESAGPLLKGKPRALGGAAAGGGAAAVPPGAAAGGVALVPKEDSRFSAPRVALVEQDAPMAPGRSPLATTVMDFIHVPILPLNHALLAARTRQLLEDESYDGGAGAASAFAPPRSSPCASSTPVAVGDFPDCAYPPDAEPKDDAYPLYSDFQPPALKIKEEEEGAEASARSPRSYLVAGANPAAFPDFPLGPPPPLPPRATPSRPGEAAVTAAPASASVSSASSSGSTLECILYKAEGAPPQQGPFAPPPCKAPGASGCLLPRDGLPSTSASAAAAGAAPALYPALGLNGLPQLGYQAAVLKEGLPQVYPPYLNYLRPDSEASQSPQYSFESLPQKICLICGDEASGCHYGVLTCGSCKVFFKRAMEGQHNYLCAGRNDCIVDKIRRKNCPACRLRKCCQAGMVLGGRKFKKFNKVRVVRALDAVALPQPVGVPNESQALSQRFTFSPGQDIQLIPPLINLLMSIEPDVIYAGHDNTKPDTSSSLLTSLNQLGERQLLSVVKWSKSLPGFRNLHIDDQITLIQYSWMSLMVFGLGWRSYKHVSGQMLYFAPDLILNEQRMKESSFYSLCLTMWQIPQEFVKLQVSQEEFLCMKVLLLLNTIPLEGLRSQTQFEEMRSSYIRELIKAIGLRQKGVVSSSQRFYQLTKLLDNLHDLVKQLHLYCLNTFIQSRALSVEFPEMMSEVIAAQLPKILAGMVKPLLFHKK

As to `O=C(O)CC(=O)O`, the Potency result in test [1], in [2], in test [3], in test [4], in [5] and in test [7] was “inactive” in each case. Also, the Potency entry in test [8], in test [10], in test [11], in test [12], in test [13] and in test [14] was “inactive” in each case. For the same compound, the Potency entry in test [15], in [16] and in test [17] was “inactive” in each case. Moreover, the outcome in test [6] and in test [9] was inactive.
Turning to `Cn1cnc2ncnc(N)c21`, the Potency entry in [1], in test [2], in test [3], in [4], in test [5] and in [7] was “inactive” throughout. In addition, the Potency entry in test [8], in test [10], in test [11], in [13], in test [14] and in test [15] was “inactive” each time. Further, the Potency result in test [18], in test [16] and in test [17] was “inactive” each time. Further, the result in test [6] and in test [9] was inactive.
On to `O=C1NC2CCCCN2C12CCN(CCCN1c3ccccc3CCc3ccc(Cl)cc31)CC2` (centres undefined), for which the Potency result in [1], in [19], in test [13], in [18] and in test [16] was “inactive” throughout. Moreover, the Potency in test [2] is 23.7 µM (active); in test [3], 26.6 µM (active); in test [4] it was 26.6 µM (active); in [5], 26.6 µM (active); in test [11] it was 26.6 µM (active); in test [12], 23.7 µM (active). Further, the Potency in test [17] is 26.6 µM (active).
On to `CC(C)(C)C1=CC(=O)C=C(C(C)(C)C)C1=O`, for which the Potency entry in test [1], in test [2], in [3], in test [4], in test [5] and in test [19] was “inactive” throughout. The Potency result in test [8], in test [10], in test [11], in test [12], in test [14] and in [15] was “inactive” each time. Besides, the Potency result in [18], in test [16] and in [17] was “inactive” throughout. For the same compound, the call in test [6] and in test [9] was inactive.
In the case of `CC(C)=CCCC(C)CCOC(=O)C(C)C` (centres undefined), the Potency result in test [1], in test [2], in [4], in [5], in test [19] and in test [7] was “inactive” in each case. Besides, the Potency entry in test [11], in [12], in test [13], in test [14], in test [15] and in test [18] was “inactive” throughout. The Potency result in test [16] and in [17] was “inactive” each time. Also, the compound was classed as inactive in [6] and in [9].
Turning to `COC(=O)[C@]1(C)CCC[C@@]2(C)[C@H]1CC=C1C=C(C(C)C)CC[C@@H]12`, the Potency result in [1], in test [2], in test [3], in [5], in test [7] and in test [8] was “inactive” in each case. In addition, the Potency result in test [11], in test [13], in [14], in [15] and in test [17] was “inactive” in each case. In addition, in [9], the compound was classed as inactive.
As for `C[Si](C)O[Si](C)C`, the Potency entry in test [1], in test [2], in [3], in test [5], in test [19] and in [7] was “inactive” throughout. Also, the Potency entry in test [10], in test [11], in [12], in [13], in [15] and in test [17] was “inactive” in each case. For the same compound, the outcome in [9] was inactive.
